Source: PubChem (NMMLSC)
In the library only some 2.2% were active in any assay of this set; here they are far more common.
MEKK2mut PB1 HTS: MEK5 binding signal on mutant MEKK2 PB1, primary screen, biochemical, multiplex bead flow cytometry, Alexa488-MEK5 | 290,000 tested, 0.35% active | Alexa488-MEK5 binding to MEKK2 mutant | percent response, % at 10 µM | AID 1530, 2009; in the data active = percent response above about 24%, passing the limit was not always enough
VLA-4 inh: inhibition in human VLA-4 binding assay, primary screen, VLA-4 allosteric modulator project, MLPCN library, flow cytometry, VLA-4 expressing cells. ligand binding flow cytometry. inhibition, % (about 7 µM as worked out from the volumes in the protocol). 330,000 tested, 0.2% active; in the data active = inhibition above about 50%
Target sequence (P13612 whole entry, looked up): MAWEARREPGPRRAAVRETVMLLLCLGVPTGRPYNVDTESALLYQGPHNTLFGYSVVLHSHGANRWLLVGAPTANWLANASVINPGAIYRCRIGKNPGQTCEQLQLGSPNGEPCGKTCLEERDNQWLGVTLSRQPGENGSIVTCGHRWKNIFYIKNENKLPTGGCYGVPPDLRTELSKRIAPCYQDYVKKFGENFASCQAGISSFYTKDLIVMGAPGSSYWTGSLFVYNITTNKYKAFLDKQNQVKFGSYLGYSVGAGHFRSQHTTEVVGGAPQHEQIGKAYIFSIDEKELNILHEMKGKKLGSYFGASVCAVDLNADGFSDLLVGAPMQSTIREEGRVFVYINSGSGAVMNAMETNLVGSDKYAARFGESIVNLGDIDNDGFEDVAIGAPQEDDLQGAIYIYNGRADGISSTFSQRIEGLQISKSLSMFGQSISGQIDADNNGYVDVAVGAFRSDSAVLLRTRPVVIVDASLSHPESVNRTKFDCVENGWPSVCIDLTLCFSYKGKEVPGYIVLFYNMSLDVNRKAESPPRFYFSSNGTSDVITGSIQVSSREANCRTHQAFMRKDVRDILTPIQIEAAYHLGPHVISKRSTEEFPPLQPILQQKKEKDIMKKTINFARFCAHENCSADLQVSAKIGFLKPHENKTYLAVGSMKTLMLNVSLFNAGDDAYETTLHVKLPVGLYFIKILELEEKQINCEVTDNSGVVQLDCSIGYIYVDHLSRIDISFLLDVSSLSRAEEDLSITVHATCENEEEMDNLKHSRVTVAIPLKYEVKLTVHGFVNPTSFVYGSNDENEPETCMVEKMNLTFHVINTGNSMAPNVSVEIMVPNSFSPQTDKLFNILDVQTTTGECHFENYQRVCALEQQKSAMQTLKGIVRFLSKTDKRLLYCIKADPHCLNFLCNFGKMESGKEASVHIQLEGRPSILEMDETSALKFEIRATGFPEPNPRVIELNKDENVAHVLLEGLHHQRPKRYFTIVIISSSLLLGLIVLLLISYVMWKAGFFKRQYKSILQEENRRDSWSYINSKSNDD
MEKK3 PB1 HTS: modulators of MEKK3-MEK5 PB1 binding, primary screen, biochemical, wildtype MEKK3, multiplex bead flow cytometry, Alexa488-MEK5; bead-based flow cytometry, Alexa488-MEK5 binding to MEKK3; actives lie on both sides; 0 = blocked by unlabeled MEK5, 100 = vehicle; Mitogen-activated protein kinase kinase kinase 3 (Homo sapiens), Q99759; binding response (% of control), % at 10 µM; AID 1529, 2009; 290,000 tested, 1.4% active;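 active = binding response more than 3 SD above or below the average of its plate-row segment, actives on both sides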;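 also: Alexa488 bead fluorescence after subtracting the streptavidin-only scavenger bead signal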
MEKK2 WT-MEK5: modulators of MEK5 binding to wildtype MEKK2, primary screen, biochemical, multiplex bead flow cytometry, Alexa488-MEK5; 290,000 tested, 1.1% active; binding response (% of control), % at 10 µM; Alexa488-MEK5 binding to MEKK2 WT; actives lie on both sides; AID 1531, 2009; in the data active = binding response below about 67% or above about 130%
MEKK2wt confirm: modulators of MEK5 binding to wildtype MEKK2, confirmation, biochemical, single concentration, multiplex bead flow cytometry | binding response (% of control), % at 10 µM | 5,900 tested, 2.4% active | shares compounds with MEKK3 PB1 HTS | Alexa488-MEK5 binding to MEKK2 WT; actives lie on both sides | AID 1892, 2009; in the data active = binding response below about 16% or above about 210%; inactive = in between
MEKK2mut-MEK5: mutant MEKK2 PB1-MEK5 binding signal retest – biochemical, single concentration, multiplex bead flow cytometry, confirmation; Alexa488-MEK5 binding to MEKK2 mutant; 5,900 tested, 2% active; AID 1893, 2009; shares compounds with MEKK3 PB1 HTS; percent response, % at 10 µM; in the data active = percent response mostly above about 71%, no sharp cut-off; inactive = mostly below about 38%;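 also: higher means compound restores mutant binding toward wildtype level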
MEKK3-MEK5 inh: MEKK3 wild-type PB1 binding to MEK5, inhibitors, confirmation, biochemical, bead multiplex flow cytometry, single concentration, wildtype | shares compounds with MEKK3 PB1 HTS | Alexa488-MEK5 binding to MEKK3; active compounds read low | binding response (% of control), % at 10 µM | 5,900 tested, 1.8% active | AID 1894, 2009;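 active = binding response below 72% of control, or above a set upper limit, though filed actives all read lower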;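 also: 100% = DMSO only wells and 0% = binding blocked by excess unlabeled MEK5; lower values mean stronger disruption of MEK5 binding to MEKK3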
The depositor's hits bear a star; [ ] = dose if it differs, or a comment.

Results for Cc1nn(C)c(NC(=O)c2ccc(Cl)cc2Cl)c1Br ?
MEKK2mut PB1 HTS: 2.0; VLA-4 inh: -2.0; MEKK3 PB1 HTS: 97.0; MEKK2 WT-MEK5: 98.0

Results for COc1ccc(COc2cc(-c3cccc(OC)c3)nc3ccc(NC(=O)c4ccc(C)cc4)cc23)cc1 ?
MEKK2mut PB1 HTS: -1.0; VLA-4 inh: -4.2; MEKK3 PB1 HTS: 1.0*[inhibitor]; MEKK2 WT-MEK5: 1.0*[inhibitor]; MEKK2wt confirm: 96.0; MEKK2mut-MEK5: -2.0; MEKK3-MEK5 inh: 105.0

Results for Cc1cccc(NC(=O)c2ccc([N+](=O)[O-])cc2Cl)n1 ?
MEKK2mut PB1 HTS: 2.0; VLA-4 inh: 27.6; MEKK3 PB1 HTS: 137.0*; MEKK2 WT-MEK5: 108.0; MEKK2wt confirm: 110.0; MEKK2mut-MEK5: 5.0; MEKK3-MEK5 inh: 95.0

What do the screens show for `COC(=O)c1ccc(C2NCCc3cc(OC)c(OC)cc32)cc1` (configuration not stated)?
MEKK2mut PB1 HTS: 7.0; VLA-4 inh: 0.9; MEKK3 PB1 HTS: 102.0; MEKK2 WT-MEK5: 103.0

What do the screens show for `Cc1c(NC(=O)c2cc(CC(C)C)on2)c(=O)n(-c2ccccc2)n1C`?
MEKK2mut PB1 HTS: 19.0; VLA-4 inh: 21.9; MEKK3 PB1 HTS: 113.0; MEKK2 WT-MEK5: 112.0

What do the screens show for `COC(=O)[C@@H](NC(=O)O[C@@H]1C(=O)c2cc(Br)ccc2O[C@H]1c1cccc(OC)c1)C(C)C`?
MEKK2mut PB1 HTS: -6.0; VLA-4 inh: -1.6; MEKK3 PB1 HTS: 101.0; MEKK2 WT-MEK5: 95.0

How did CCC(=O)NC(=S)Nc1ccc(NC(=O)c2ccc(Br)o2)cc1 do in these assays?
MEKK2mut PB1 HTS: -8.0; VLA-4 inh: -1.1; MEKK3 PB1 HTS: 107.0; MEKK2 WT-MEK5: 95.0

Results for Cc1cccc(N2CCN(C(=O)Cc3cn(C)c4ccccc34)CC2)c1C ?
MEKK2mut PB1 HTS: 5.0; VLA-4 inh: -7.2; MEKK3 PB1 HTS: 130.0*; MEKK2 WT-MEK5: 117.0; MEKK2wt confirm: 95.0; MEKK2mut-MEK5: -9.0; MEKK3-MEK5 inh: 93.0

What do the screens show for `O=C(O)c1cccc(N2C(=O)c3cccc(Oc4ccc(Cl)cc4)c3C2=O)c1`?
MEKK2mut PB1 HTS: -1.0; VLA-4 inh: 22.6; MEKK3 PB1 HTS: 131.0*; MEKK2 WT-MEK5: 101.0; MEKK2wt confirm: 93.0; MEKK2mut-MEK5: -6.0; MEKK3-MEK5 inh: 96.0

How did CC1CCN(CCCNC(=O)C2CCN(S(=O)(=O)N3CCCCC3)CC2)CC1 do in these assays?
MEKK2mut PB1 HTS: 13.0; VLA-4 inh: -5.6; MEKK3 PB1 HTS: 123.0*; MEKK2 WT-MEK5: 115.0; MEKK2wt confirm: 103.0; MEKK2mut-MEK5: 0.0; MEKK3-MEK5 inh: 102.0

What do the screens show for `Cc1cccc(C)c1NC(=O)C(=O)NCC1CCCN1S(=O)(=O)c1cccs1` (configuration not stated)?
VLA-4 inh: -2.6

Results for Cc1cc(Br)ccc1NC(=O)CCSc1ccccc1 ?
MEKK2mut PB1 HTS: 4.0; VLA-4 inh: 20.7; MEKK3 PB1 HTS: 100.0; MEKK2 WT-MEK5: 97.0

What do the screens show for `COc1ccc(CNC(=O)COc2ccc(Br)c(C)c2)cc1`?
MEKK2mut PB1 HTS: 14.0; VLA-4 inh: -6.1; MEKK3 PB1 HTS: 113.0; MEKK2 WT-MEK5: 106.0

What do the screens show for `COc1ccc(-c2nc(-c3cccc(C)c3)nc(N3CCN(C)CC3)c2C#N)cc1`?
MEKK2mut PB1 HTS: 32.0*; VLA-4 inh: 10.4; MEKK3 PB1 HTS: 107.0; MEKK2 WT-MEK5: 144.0; MEKK2wt confirm: 149.0; MEKK2mut-MEK5: 38.0; MEKK3-MEK5 inh: 108.0

What do the screens show for `Cc1ccc([N+](=O)[O-])c(OCCN2CCCCCC2)c1`?
MEKK2mut PB1 HTS: 5.0; VLA-4 inh: 9.6; MEKK3 PB1 HTS: 104.0; MEKK2 WT-MEK5: 118.0

How did Cc1nc2cc(NC(=O)COc3ccc(C#N)cc3)ccc2n1-c1ccccc1 do in these assays?
MEKK2mut PB1 HTS: -16.0; VLA-4 inh: 11.4; MEKK3 PB1 HTS: 2.0*[inhibitor]; MEKK2 WT-MEK5: 2.0*[inhibitor]; MEKK2wt confirm: 98.0; MEKK2mut-MEK5: -3.0; MEKK3-MEK5 inh: 101.0

Results for Cc1cc(CN2CCCC(C(=O)Nc3cccc(-n4cccn4)c3)C2)cc(C)c1O (configuration not stated) ?
MEKK2mut PB1 HTS: -1.0; VLA-4 inh: 4.0; MEKK3 PB1 HTS: 102.0; MEKK2 WT-MEK5: 112.0

Results for CCOC(=O)c1cc(-c2ccccc2)sc1NC(=O)CCN1C(=O)c2ccccc2C1=O ?
MEKK2mut PB1 HTS: 1.0; VLA-4 inh: -8.2; MEKK3 PB1 HTS: 97.0; MEKK2 WT-MEK5: 32.0*[inhibitor]; MEKK2wt confirm: 99.0; MEKK2mut-MEK5: -6.0; MEKK3-MEK5 inh: 98.0

What do the screens show for `COc1ccc(-c2nc3c(c(=O)c4ccccc4n3C)c(=O)n2Cc2ccccc2)cc1`?
MEKK2mut PB1 HTS: 0.0; VLA-4 inh: -1.4; MEKK3 PB1 HTS: 149.0*; MEKK2 WT-MEK5: 105.0; MEKK2wt confirm: 99.0; MEKK2mut-MEK5: 3.0; MEKK3-MEK5 inh: 102.0

Results for CN1CCN(C2Cc3cc(F)ccc3Sc3ccc(Cl)cc32)CC1 (configuration not stated) ?
VLA-4 inh: 6.5

Results for COc1ccc(C(CNC(=O)Cc2ccccc2F)N2CCCCC2)cc1 (configuration not stated) ?
MEKK2mut PB1 HTS: -1.0; VLA-4 inh: 16.1; MEKK3 PB1 HTS: 131.0*; MEKK2 WT-MEK5: 113.0; MEKK2wt confirm: 108.0; MEKK2mut-MEK5: -1.0; MEKK3-MEK5 inh: 103.0

Results for Nc1ccc2nc(CCCCCCCCc3nc4ccc(N)cc4[nH]3)[nH]c2c1 ?
MEKK2mut PB1 HTS: 9.0; VLA-4 inh: 0.6; MEKK3 PB1 HTS: 107.0; MEKK2 WT-MEK5: 140.0*; MEKK2wt confirm: 147.0; MEKK2mut-MEK5: 36.0; MEKK3-MEK5 inh: 102.0

How did CCCCN(CC)C(=O)Cc1ccccc1OC do in these assays?
MEKK2mut PB1 HTS: 14.0; VLA-4 inh: 1.6; MEKK3 PB1 HTS: 107.0; MEKK2 WT-MEK5: 107.0

What do the screens show for `CCCCCCCCCCOC(=O)Cn1c(COc2ccc(OC)cc2)[n+](C)c2ccccc21`?
MEKK2mut PB1 HTS: 80.0*; VLA-4 inh: -7.9; MEKK3 PB1 HTS: 120.0; MEKK2 WT-MEK5: 256.0*; MEKK2wt confirm: 266.0*; MEKK2mut-MEK5: 79.0*; MEKK3-MEK5 inh: 108.0

How did COc1ccc(C)cc1NC(=O)COC(=O)c1ccc([N+](=O)[O-])o1 do in these assays?
MEKK2mut PB1 HTS: -2.0; VLA-4 inh: 2.0; MEKK3 PB1 HTS: 97.0; MEKK2 WT-MEK5: 92.0
